# Source: PubChem BioAssay
# Sampled rows, rich in hits. Any-hit rate of the full collection: about 2.4%.
# GLS inhibitor: qHTS for Inhibitors of Glutaminase (GLS) | Glutaminase kidney isoform, mitochondrial (Homo sapiens), O94925 | Potency, µM (top dose mostly 45.5 µM), for the others: at the top dose activity change, negative = inhibition, usual class: inhibitors | hit rate 0.21% among 410,000 | GLS enzymatic activity, qHTS titration; also: % is scaled to controls: 0 for no effect and ±100 for the full control effect
#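 Coupled fluorescence readout: glutamate oxidase/HRP/Amplex Red detect glutamate formed by hKGA from L-glutamine (1 mM solution added). Buffer 45 mM KH2PO4 pH 8.2, 0.02% Tween-20; reads at t0 and 30 min RT.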
# POLI inh: qHTS for Inhibitors of Polymerase Iota. DNA polymerase iota (Homo sapiens), Q9UNA4. hit rate 1% among 390,000. Pol iota fluorescent replication assay, 10 min. Potency, µM (top dose mostly 115 µM), inactives show at the top dose activity, negative = inhibition, actives largely listed as inhibitors
#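 Fluorescent replication assay read twice, at 0 min and 10 min after adding 50 nM (final) substrate. Enzyme (10 nM) and compounds were first incubated 15 min at room temperature; enzyme-free buffer wells were negative controls.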
# POLK inh: qHTS for Inhibitors of Polymerase Kappa. DNA polymerase kappa (Homo sapiens), Q9UBT6. purified Pol kappa, fluorescent DNA synthesis assay, 10 min. Potency, µM (highest dose often 107 µM), without a hit: at the top dose activity, negative = inhibition, hits mostly inhibitors. hit rate 0.53% among 400,000. AID 588579, 2011; also: % is scaled to controls: 0 for no effect and ±100 for the full control effect
# Target sequence (Q9UBT6 whole entry, looked up): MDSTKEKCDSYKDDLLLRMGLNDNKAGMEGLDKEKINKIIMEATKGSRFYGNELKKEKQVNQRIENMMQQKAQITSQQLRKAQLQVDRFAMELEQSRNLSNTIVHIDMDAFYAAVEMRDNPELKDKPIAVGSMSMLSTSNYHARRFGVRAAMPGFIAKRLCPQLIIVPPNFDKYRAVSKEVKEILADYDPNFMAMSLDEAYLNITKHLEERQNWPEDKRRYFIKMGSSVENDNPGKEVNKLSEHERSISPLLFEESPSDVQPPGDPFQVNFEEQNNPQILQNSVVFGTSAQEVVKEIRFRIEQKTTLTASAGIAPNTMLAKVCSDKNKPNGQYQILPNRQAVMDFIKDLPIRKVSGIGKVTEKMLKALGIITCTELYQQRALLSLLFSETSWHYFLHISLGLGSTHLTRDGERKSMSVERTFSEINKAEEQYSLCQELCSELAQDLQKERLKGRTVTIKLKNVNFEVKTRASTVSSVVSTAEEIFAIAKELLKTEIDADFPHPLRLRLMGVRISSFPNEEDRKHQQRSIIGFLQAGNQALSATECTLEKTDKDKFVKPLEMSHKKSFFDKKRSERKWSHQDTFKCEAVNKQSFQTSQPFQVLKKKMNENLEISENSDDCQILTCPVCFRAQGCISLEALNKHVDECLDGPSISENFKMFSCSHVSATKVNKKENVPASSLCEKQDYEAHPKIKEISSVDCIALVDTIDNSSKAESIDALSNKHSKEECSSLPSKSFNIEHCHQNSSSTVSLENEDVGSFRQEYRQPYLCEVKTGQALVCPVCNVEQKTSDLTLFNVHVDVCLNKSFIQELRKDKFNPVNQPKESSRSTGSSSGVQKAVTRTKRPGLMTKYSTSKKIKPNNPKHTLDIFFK
#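 Readout: fluorescence, taken kinetically at 0 and 10 min. Conditions: 10 nM Pol kappa, 15 min RT compound preincubation, 50 nM substrate final. Controls: enzyme-free buffer wells.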
# POLH inh: qHTS for Inhibitors of Polymerase Eta; DNA polymerase eta (Homo sapiens), Q9Y253; recombinant Pol eta, fluorescent DNA replication assay; Potency, µM (top dose mostly 114 µM), without a hit: top-dose activity change, negative = inhibition, most hits filed as inhibitors; hit rate 1.2% among 390,000; also: % is scaled to controls: 0 for no effect and ±100 for the full control effect
#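 Fluorescent replication assay: 50 nM final substrate added after a 15 min room-temperature compound preincubation with 10 nM enzyme. Signal taken at 0 min and again at 10 min.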
# KAT2A inh: qHTS Assay for Inhibitors of GCN5L2; Histone acetyltransferase KAT2A (Homo sapiens), Q92830; GCN5L2 HAT assay, ThioGlo1 CoA-SH fluorescence; Potency, µM (top dose mostly 58.9 µM), without a hit: at the highest dose activity change, negative = inhibition, usual class: inhibitors; hit rate 0.21% among 390,000; also: % is scaled to controls: 0 for no effect and ±100 for the full control effect
#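 Enzyme at 20nM final was mixed with library compounds for 15 min at room temperature. Peptide H3(1-25) at 75uM, acetyl-CoA at 70uM and ThioGlo1 at 50uM were then added. Plates were read immediately and after 20 min (Ex340nm/Em540nm).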
# Pol beta inh: qHTS Assay for Inhibitors of DNA Polymerase Beta. Potency, µM (doses to about 114 µM), for the others: at the highest dose activity change, negative = inhibition, actives largely listed as inhibitors. Pol beta primer extension/strand displacement, fluorescence kinetic. hit rate 1.3% among 340,000. P06746; also: % is scaled to controls: 0 for no effect and ±100 for the full control effect
#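 Curves were derived by four-parameter Hill fits of normalized qHTS data. The kinetic fluorescent primer-extension read was taken at 0 and 10 min after 50 nM substrate, following a 15 min room-temperature preincubation of 10 nM enzyme with compounds.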
# Active calls of the source: *; ? = inconclusive; nt = no result given; ! = not active in a repeat; [ ] = remark or other dose. Calls follow the shape of the dose curve; as a rule, active = well fitted inhibition curve with a large enough effect; inconclusive = small, poorly fitted or top-dose-only effect, or another doubt; inactive = no such curve, though single readings can be large or run the other way. Potency is read from the fitted curve at half-maximal effect.
SMILES,GLS inhibitor,POLI inh,POLK inh,POLH inh,KAT2A inh,Pol beta inh
COc1ccccc1/C=C/C1=NC(=C\C=C/c2ccccc2)/C(=O)O1,-2.1%,?,-14.3%[60.1 µM],?,0.7%,20µM*
Cc1ccccc1Cn1ccc(NC(=O)c2cc3ncc(Br)cn3n2)n1,4.3%,11.7%,-2.0%,-3.2%,-6.1%,20µM*
CSc1nc(NCCN(C)C)c2sc3nc(-c4ccco4)c4c(c3c2n1)CCC4,-18.6%,?,-4.9%,?,nt,nt
Cc1ccc(N2CC(C(=O)Nc3nnc(SCC(N)=O)s3)CC2=O)cc1 (stereo unspecified),1.1%,45.1%,-10.5%,-12.8%,-3.0%,14.6%
Cc1ccn2c(=O)nc(SCC(=O)OCc3ccccc3)nc2c1,7.0%,44.7µM*,?,50.1µM*,?,nt
CCCCCCCCCCCCCCCC(=O)C1=C(O)C(CO)OC1=O (stereo unspecified),nt,nt,-1.2%[19.4 µM],nt,11.2µM*,nt
Cc1ccc(-c2onc(C)c2C)cc1S(=O)(=O)NC1CCC(C)CC1 (stereo unspecified),1.1%,2.6%,3.6%,-19.5%,-10.2%,0.7%
Nc1ncc(O)c(N)n1,nt,nt,-3.8%[60.1 µM],nt,48.7%,nt
CCC(c1ccc(O)c(O)c1)C(CC)c1ccc(O)c(O)c1 (stereo unspecified),?,17.8µM*,50.1µM*,79.4µM*,nt,nt
O=C(c1ccco1)N(CCC(c1ccccc1)c1ccco1)Cc1ccco1 (stereo unspecified),?,22.4µM*,25.1µM*,2.82µM*,?,6.31µM*
CCOC(=O)[C@H](CCc1ccccc1)N[C@H]1CCCN2CCC[C@@H](C(=O)O)N2C1=O,0.2%,nt,nt,nt,nt,nt
CC(C)Nc1nnc(SCC(=O)Nc2sccc2C#N)s1,16.5%,?,-34.3%,31.6µM*,-3.4%,nt
CCOC(=O)c1cnn(-c2nc(C)nc3sc4c(c23)CCC4)c1N,nt,nt,nt,nt,-4.4%,9.9%
Cc1ccc(CNC(=O)C2CCCCN2S(=O)(=O)c2ccc(F)cc2)cc1 (stereo unspecified),-0.2%,-2.0%,-3.1%,-21.0%,-2.0%,-27.9%
CCCN(CCC)CCCNC(=O)c1cc2c(-c3ccc(OC)c(OC)c3)nn(C)c2s1,-2.8%,?,?,?,-5.8%,39.8µM*
N#Cc1ccsc1NC(=O)CSc1nnc(NC2CC2)s1,11.6%,nt,nt,-20.6%,nt,nt
CCOC(=O)c1c(NS(=O)(=O)Cc2ccccc2)sc2c1CCCC2,9.8%,-3.9%,-3.0%,-10.6%,-8.9%,15.6%
Cc1cc(C)c(S(=O)(=O)c2ccccc2)c(Cl)n1,-20.9%,-0.6%,-2.6%,-13.8%,1.4%,-3.1%
COc1cc(C2Nc3ccccc3C(=O)N2Cc2ccco2)ccc1O (stereo unspecified),nt,24.7%,-4.3%,nt,nt,nt
CCc1ccc(C2=C(C)C(N3CCC(C(=O)Nc4ccc(F)cc4)CC3)=NS2(=O)=O)cc1,-1.3%,?,-11.1%,nt,2.4%,22.4µM*
O=S(=O)(c1ccc(C2CCCCC2)cc1)N1CCN(c2cc(Cl)ccc2Cl)CC1,-10.3%,-5.0%,-12.2%,-15.7%,0.6%,0.9%
CN(C)c1ccc(C=O)c(Cl)c1,nt,7.6%,-9.9%,nt,nt,nt
O=C(CCl)c1ccc2c(c1)CCCC2,nt,11.2µM*,-7.0%,nt,nt,nt
CC(C)=CCC/C(C)=C/CC/C(C)=C/CC/C(C)=C/C(=O)O,nt,nt,-8.1%[60.1 µM],nt,?,nt
COc1cccc(N2CC(C(=O)Nc3nnc(SCCC4OCCO4)s3)CC2=O)c1 (stereo unspecified),1.7%,?,-19.0%,44.7µM*,-13.2%,-10.3%
SMILES,GLS inhibitor,POLI inh,POLK inh,POLH inh,KAT2A inh,Pol beta inh
COc1cc(CNc2ccc(O)cc2)cc(Br)c1OCc1ccccc1,20.3%,15.8µM*,-15.2%,?,-4.8%,-0.9%
COc1ccc(NC(=O)C2=C(C)Nc3nc(SCc4ccccc4C)nn3C2c2ccc(Br)cc2)cc1 (stereo unspecified),-6.4%,20.7%,-19.6%,-8.4%,-9.1%,0.8%
O=C(O)C1CC=CCC1C(=O)Nc1cccc(F)c1 (stereo unspecified),7.5%,-5.8%,-13.6%,-6.4%,-17.9%,28.2µM*
CC(=O)Oc1cc(-c2coc3cc(OC(C)=O)c(OC(C)=O)c(OC(C)=O)c3c2=O)cc(OC(C)=O)c1OC(C)=O,nt,nt,0.355µM*,nt,-3.2%,nt
COc1cc(C(=O)O)ccc1OC(C)=O,11.9%,89.1µM*,-3.2%,-2.6%,-9.0%,23.9%
O=C(Nc1nnc(SCCC2OCCO2)s1)C1CC(=O)N(c2ccc(F)cc2)C1 (stereo unspecified),-3.5%,?,-41.6%,20µM*,?,44.7µM*
O=C(N/N=C\c1c(O)ccc2ccccc12)c1ccc(O)cc1,7.1%,25.6%,-21.4%,-8.7%,-3.2%,-2.6%
CCN1CCN(CCOCCOc2ccccc2-c2ccccc2)CC1,nt,nt,nt,nt,-3.1%,5.9%
CC1(C)S[C@@H]2[C@H](NC(=O)[C@H](N)c3ccccc3)C(=O)N2[C@H]1C(=O)O,10µM*,28.2µM*,22.4µM*!,10µM*,-9.9%,?
O=C(NCCCc1nc2ccccc2n1CCCOc1ccccc1)C1CCCCC1,nt,44.5%,5.5%,nt,nt,nt
O=C(CN1C(=O)COc2ccc(S(=O)(=O)N3CCOCC3)cc21)Nc1ccc(F)c(Cl)c1,-12.8%,11.8%,-14.0%,-13.3%,-4.3%,-18.2%
NS(=O)(=O)c1cccc(NC(=O)c2ccc3nc[nH]c3c2)c1,81.3%,?,?,79.4µM*,-3.7%,50.1µM*
O=c1c(O)c(-c2ccc(O)c(O)c2)oc2c(OC[C@@H]3O[C@@H](O)[C@@H](O)[C@H](O)[C@H]3O)c(O)cc(O)c12,nt,nt,0.316µM*,nt,nt,nt
O=C(CN1C(=O)NC2(CCCCC2)C1=O)Nc1ccccc1Cl,-0.8%,89.1µM*,-1.0%,-4.3%,1.9%,3.9%
CCCCN(CC)CCNC(=O)c1cc2c(-c3ccc(Cl)cc3)nn(C)c2s1,-2.7%,?,-12.6%,-8.2%,-10.9%,3.16µM*
